This note sets out measurements from PubChem BioAssay (Tox21).

A short description of assay [1]: qHTS assay to identify small molecule antagonists of the thyroid receptor (TR) signaling pathway (AID 743065). Note: nearly all actives have a fitted effect of over 55% in size. Note: potency is the fitted concentration of half-maximal effect. A digest of the protocol: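 GH3.TRE-Luc rat pituitary cells carrying two TR response elements driving luciferase were plated for 4 h, given compound plus 1 nM T3 (final), and incubated 23.5 h at 37 C. ONE-Glo luminescence measured reporter inhibition; CellTiter-Fluor fluorescence tracked cytotoxicity.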
(Quantitative high-throughput screening tests each substance at several concentrations.)

In assay [2] the test system is thyroid hormone receptor (rat, GH3 cells). As to the kind of experiment: qHTS assay to identify small molecule agonists of the thyroid receptor (TR) signaling pathway (AID 743066; calls by dose curve).
Assay [3] deals with Estrogen receptor (Homo sapiens) (UniProt P03372). As to the kind of experiment: qHTS assay to identify small molecule antagonists of the estrogen receptor alpha (ER-alpha) signaling pathway (AID 743069; active = well fitted curve in the direction sought with a large enough effect in the signal ratio in the repeat runs, not every such curve was filed as active; inconclusive = weak or mixed curves, or effect the other way; inactive = no such curve, though single readings can be large or run the other way; the % refers to the signal ratio; note: potency is the fitted concentration of half-maximal effect). A digest of the protocol: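 A 17beta-estradiol challenge was applied right after compound transfer to ER-alpha-UAS-bla HEK293 cells previously kept in charcoal-stripped serum. Plates stood 18 hr at 37C and 5% CO2; fluorescence was read following 2 hr FRET substrate loading at room temperature.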
Chain of Estrogen receptor (Homo sapiens) (P03372 whole entry, looked up): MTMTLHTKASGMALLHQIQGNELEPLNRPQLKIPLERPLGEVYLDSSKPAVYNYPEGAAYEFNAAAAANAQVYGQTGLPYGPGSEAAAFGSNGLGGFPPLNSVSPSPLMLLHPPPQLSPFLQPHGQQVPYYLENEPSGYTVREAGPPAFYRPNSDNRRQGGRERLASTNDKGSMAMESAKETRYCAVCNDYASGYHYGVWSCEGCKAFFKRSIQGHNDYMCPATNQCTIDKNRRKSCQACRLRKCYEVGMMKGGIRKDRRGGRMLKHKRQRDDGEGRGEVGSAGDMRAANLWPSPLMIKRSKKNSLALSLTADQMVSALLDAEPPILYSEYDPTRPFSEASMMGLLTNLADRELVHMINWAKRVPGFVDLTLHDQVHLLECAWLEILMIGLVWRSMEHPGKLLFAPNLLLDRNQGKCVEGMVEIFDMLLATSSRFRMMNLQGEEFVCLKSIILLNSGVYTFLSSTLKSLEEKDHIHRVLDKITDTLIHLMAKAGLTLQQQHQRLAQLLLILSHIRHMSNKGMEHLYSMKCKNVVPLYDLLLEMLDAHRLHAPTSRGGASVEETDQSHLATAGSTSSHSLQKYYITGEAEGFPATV

Assay [4] shares this target. As to the kind of experiment: qHTS assay to identify small molecule agonists of the estrogen receptor alpha (ER-alpha) signaling pathway using the BG1 cell line (AID 743079). Note: nearly all actives have a fitted effect of over 20% in size. Note: potency is the fitted concentration of half-maximal effect. To be noted: BG1Luc4E2 cells, ERE-luciferase agonist, 22 h; activation: at 70.3 µM (top of the series).
The nature of assay [5]: qHTS assay to identify small molecule antagonists of the estrogen receptor alpha (ER-alpha) signaling pathway using the BG1 cell line (AID 743080; calls by dose curve; note: nearly all actives have a fitted effect of over 25% in size; note: potency is the fitted concentration of half-maximal effect). A digest of the protocol:
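Antagonist mode: compounds in DMSO were pinned onto BG1-Luc-4E2 cells alongside 17beta-estradiol agonist, incubated 21.5 h, and ERE-driven luciferase measured with ONE-Glo. Cytotoxicity was multiplexed using CellTiter-Fluor fluorescence.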

Assay [6] can be described thus: qHTS assay to identify small molecule antagonists of the estrogen receptor alpha (ER-alpha) signaling pathway using the BG1 cell line - cell viability counter screen (AID 743081).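 Note: compound given together with 17beta-estradiol as the ER stimulus; nearly all actives have a fitted effect of over 45% in size.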 Note: potency is the fitted concentration of half-maximal effect.
Another assay addresses Aromatase (Homo sapiens) (UniProt P11511). As to the kind of experiment: qHTS assay to identify aromatase inhibitors (AID 743083). Note: nearly all actives have a fitted effect of over 55% in size. Note: potency is the fitted concentration of half-maximal effect.
Assay [7] is described as follows: qHTS assay to identify small molecule antagonists of the estrogen receptor alpha (ER-alpha) signaling pathway - cell viability counter screen (AID 743074; calls by dose curve;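 note: HEK293 cells carrying ER-alpha-UAS-bla reporter stimulated with 17beta-estradiol; nearly all actives have a fitted effect of over 45% in size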).
Assay [8] concerns the target Estrogen receptor (Homo sapiens) (UniProt P03372). Put plainly: qHTS assay to identify small molecule agonists of the estrogen receptor alpha (ER-alpha) signaling pathway (AID 743075; calls by dose curve;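 note: HEK293 GripTite cells with ER-alpha and UAS-driven beta-lactamase reporter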).

A structure can be active in one record and inactive in another. Active and inactive are the calls of the source. Unless noted, calls come from the whole dose curve; as a rule, active = well fitted curve in the direction sought with a large enough effect in the repeat runs; inconclusive = weak or mixed curves; inactive = no such curve, though single readings can be large; an effect the other way counts as inactive or inconclusive.

Chain of Aromatase (Homo sapiens) (P11511 whole entry, looked up): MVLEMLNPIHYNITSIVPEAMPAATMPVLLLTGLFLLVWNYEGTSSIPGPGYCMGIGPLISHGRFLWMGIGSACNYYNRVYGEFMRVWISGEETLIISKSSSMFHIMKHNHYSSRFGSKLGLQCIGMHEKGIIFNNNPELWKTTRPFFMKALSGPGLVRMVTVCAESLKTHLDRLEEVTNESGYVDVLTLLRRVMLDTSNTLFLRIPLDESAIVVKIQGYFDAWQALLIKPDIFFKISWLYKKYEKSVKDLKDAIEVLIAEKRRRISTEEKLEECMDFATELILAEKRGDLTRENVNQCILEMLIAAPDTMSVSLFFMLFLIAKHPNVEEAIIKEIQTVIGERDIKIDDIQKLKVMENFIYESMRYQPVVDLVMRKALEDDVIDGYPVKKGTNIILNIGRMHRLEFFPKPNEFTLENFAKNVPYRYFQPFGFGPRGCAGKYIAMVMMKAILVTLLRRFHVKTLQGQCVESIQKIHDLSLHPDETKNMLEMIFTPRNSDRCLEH

On to `CCCCCCCCCCCCCCCC(=O)OC[C@@H](NC(=O)C(Cl)Cl)[C@H](O)c1ccc([N+](=O)[O-])cc1`, for which the Potency entry in [1], in assay [2], in [3], in [4], in assay [5] and in assay [6] was “inactive” in each case. Besides, in the assay with Aromatase (Homo sapiens), the Potency entry was “inactive”.

In the case of `CCCCCCCCCCCCCCCCCC(=O)OCC(C)O` (stereo not drawn), the Potency result (in assay [1]; in [2]; in assay [7]; in the assay with Aromatase (Homo sapiens)) was “inactive” throughout. For the same compound, the Potency in [6] was 21.1 µM (active).

On to `CC(C(=O)O)c1ccc(N2Cc3ccccc3C2=O)cc1` (stereo not drawn), for which the Potency was 7.5 µM (active) in assay [1], 0.119 µM (active) in assay [4] and 16.8 µM (active) in assay [5]. Further, the Potency result in assay [3], in assay [7] and in assay [6] was “inactive” throughout.

`C/C(=C(\CCOC(=O)c1ccccc1)SS/C(CCOC(=O)c1ccccc1)=C(/C)N(C=O)Cc1cnc(C)nc1N)N(C=O)Cc1cnc(C)nc1N`: the Potency in [1] is 23.7 µM (active). Further, the Potency entry in assay [2], in assay [3], in assay [7], in assay [8], in [5] and in assay [6] was “inactive” throughout. Also, in the assay with Aromatase (Homo sapiens), the Potency entry was “inactive”.

In the case of `CC#CCC(C)[C@H](O)/C=C/[C@@H]1[C@H]2c3cccc(CCCC(=O)O)c3O[C@H]2C[C@H]1O` (stereo partly drawn), the Potency result (in assay [1]; in assay [2]; in [7]; in [6]; with Aromatase (Homo sapiens)) was “inactive” in each case. Also, the Potency in assay [4] was 26.6 µM (active).

In the case of `Cn1c(O)c(N=NC(N)=S)c2ccccc21`, the Potency in [1] was 29.8 µM (active). The Potency result in [7], in assay [8] and in assay [4] was “inactive” in each case.

For the compound `C#CCOc1ccc2c(C)cc(=O)oc2c1`, the Potency result in [1], in assay [2], in [7], in [8], in assay [4] and in assay [5] was “inactive” throughout. The Potency result (in [6]; with Aromatase (Homo sapiens)) was “inactive” in each case.

For the compound `CCOc1ccc(N=Nc2ccc(N)cc2N)cc1`, the Potency in assay [1] is 10.6 µM (active). The Potency entry (in assay [2]; in assay [7]; with Aromatase (Homo sapiens)) was “inactive” throughout.

As for `C/C1=C2N=C(/C=C3N=C(/C(C)=C4\[N-][C@@](C)([C@@H]5N=C1[C@](C)(CCC(=O)NCC(C)OP(=O)(O)O[C@H]1[C@@H](O)[C@@H](n6cnc7cc(C)c(C)cc76)O[C@@H]1CO)[C@H]5CC(N)=O)[C@@](C)(CC(N)=O)[C@@H]4CCC(N)=O)[C@@](C)(CC(N)=O)[C@@H]\3CCC(N)=O)C(C)(C)[C@@H]/2CCC(N)=O.CC(=O)O.[Co]` (stereo partly drawn), the values for the Potency (in assay [1]; in assay [6]; in the assay with Aromatase (Homo sapiens)) were 11.9 µM (active), 33.5 µM (active) and 26.6 µM (active), respectively. Also, the Potency result in assay [2] and in [7] was “inactive” throughout.

Take `Cc1c(Cl)cccc1Nc1ncccc1C(=O)O`: in [1], the Potency is 23.7 µM (active). Also, the Potency entry (in [2]; in assay [7]; in [8]; in assay [6]; in the assay with Aromatase (Homo sapiens)) was “inactive” each time.

In the case of `CCCCC(C)(O)C/C=C/[C@H]1[C@H](O)CC(=O)[C@@H]1CCCCCCC(=O)OC` (stereo partly drawn), the Potency entry (in [1]; in assay [2]; in assay [7]; in [6]; with Aromatase (Homo sapiens)) was “inactive” throughout.

For `CCOC(=O)COc1ccc2c(C)c(CCN(CC)CC)c(=O)oc2c1`, the Potency result in [1], in assay [2], in assay [3], in assay [8], in assay [4] and in assay [6] was “inactive” throughout. In addition, the Potency entry with Aromatase (Homo sapiens) is “inactive”.

As to `CC(C)NCC(O)COc1ccccc1-n1cccc1` (stereo not drawn), the Potency result (in assay [1]; in [2]; in [7]; in assay [6]; with Aromatase (Homo sapiens)) was “inactive” each time.

Take `O=C(O)CN(CC(=O)O)CC1=CC2C(=CC1=O)Oc1cc(O)c(CN(CC(=O)O)CC(=O)O)cc1C21OC(=O)c2ccccc21` (stereo not drawn): the Potency entry (in [1]; in assay [2]; in assay [8]; in assay [5]; in the assay with Aromatase (Homo sapiens)) was “inactive” throughout.

For the compound `COc1cc([C@@H]2c3cc4c(cc3C(O[C@@H]3O[C@@H]5CO[C@@H](C)O[C@H]5[C@H](O)[C@H]3O)C3COC(=O)[C@@H]32)OCO4)cc(OC)c1OP(=O)(O)O` (stereo partly drawn), the Potency in assay [1] is 11.9 µM (active); in [4], 11.9 µM (active) and inactive. For the same compound, the Potency entry (in assay [2]; in [3]; in [8]; with Aromatase (Homo sapiens)) was “inactive” in each case.

As for `CCCCCCCCCCCCCCCCSCC(COC)COP(=O)([O-])OCC[N+](C)(C)C` (stereo not drawn), the Potency was 18.8 µM (active) in assay [1] and 21.3 µM [inhibitor] (active) in assay [3]. Further, the Potency result in assay [7], in [8], in assay [4], in assay [5] and in assay [6] was “inactive” in each case.

As to `C[C@H](/C=C/[C@H](C)C(C)(C)O)[C@H]1CC[C@H]2/C(=C/C=C3C[C@@H](O)C[C@H](O)C3)CCC[C@]12C`, the Potency is 16.8 µM (active) in [1], 23.9 µM [inconclusive] (active) in assay [3] and 29.8 µM (active) in assay [5]. Further, the Potency result (in assay [8]; in assay [6]; in the assay with Aromatase (Homo sapiens)) was “inactive” throughout.

With `CC(O)CN(C)C` (stereo not drawn), the Potency result in assay [1], in [2], in assay [3], in assay [7], in assay [5] and in assay [6] was “inactive” each time. The Potency entry with Aromatase (Homo sapiens) is “inactive”. The Potency in assay [4] was 11.9 µM (active).

As to `CN1CCN2c3ncccc3Cc3ccccc3C2C1` (stereo not drawn), in assay [1], the Potency is 21.1 µM (active). Besides, the Potency entry in assay [2], in assay [7] and in assay [6] was “inactive” each time.

For the compound `CCCCCCCCCCCCCCCCCCCCCC(=O)Nc1ccn([C@@H]2O[C@H](CO)[C@@H](O)[C@@H]2O)c(=O)n1`, in assay [1], the Potency was 18.8 µM (active). Moreover, the Potency entry (in assay [2]; in [7]; in [6]; in the assay with Aromatase (Homo sapiens)) was “inactive” in each case.

Take `CN(C)CCOc1ccccc1Cc1ccccc1` (tested in a mixture with another compound): the Potency result (in [2]; in assay [7]; in assay [6]; with Aromatase (Homo sapiens)) was “inactive” throughout.

On to `CCCCCCCCCCCCCCCC(=O)O[C@@H]1CC(C)=C(/C=C/C(C)=C/C=C/C(C)=C/C=C/C=C(C)/C=C/C=C(C)/C=C/C2=C(C)C[C@@H](OC(=O)CCCCCCCCCCCCCCC)CC2(C)C)C(C)(C)C1`, for which the Potency result in [2], in assay [7], in assay [8], in assay [4], in assay [5] and in assay [6] was “inactive” in each case. The Potency entry with Aromatase (Homo sapiens) is “inactive”.

In the case of `CN1CC(O)c2cc(N=NC(N)=O)c(O)cc21` (stereo not drawn), the Potency entry in [3], in [7], in [8], in assay [4], in assay [5] and in [6] was “inactive” throughout. Also, the Potency result with Aromatase (Homo sapiens) was “inactive”.

Take `O=C(Nc1ccc(/C=C/c2ccc(NC(=O)c3cc(S(=O)(=O)O)c4cccnc4c3O)cc2S(=O)(=O)O)c(S(=O)(=O)O)c1)c1cc(S(=O)(=O)O)c2cccnc2c1O`: the Potency result in assay [2], in [3], in assay [7], in [8], in [4] and in assay [6] was “inactive” each time. Moreover, the Potency result with Aromatase (Homo sapiens) is “inactive”.

For `N=C(N)c1ccc(OCCCOc2ccc(C(=N)N)cc2Br)c(Br)c1`, in assay [2], the Potency entry was “inactive”.
